SMILES strings stand for the structures. About 83,000 compounds went through this panel and 20% of them were active in at least one assay; those are over-represented in the sample as a whole.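 Negative percent growth values reflect cell death: -40 means 40% of the cells present at the start died, and -100 means all died.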 A number with no mark means an inactive call. Active and inactive are the calls of the source. Rule for the calls: active = growth percent below 10; inactive = the rest.

The test system of the test is MDA-MB-468 breast. As to the kind of experiment: NCI-60 one-dose screen, 48 h (100 = growth as untreated, 0 = no growth, -100 = all killed). The following applies: 10 µM unless noted.
Take `NCCN1CCNCC1`: the growth is 95.2%. For the compound `COc1ccc2c(c1)N(CCO)C1=C(C(=O)OC1)C2c1cccc(F)c1` (stereo not given), the growth is 7.89% (active).

With `CN1CCN(c2ccc(Nc3nc(NCCCNS(=O)(=O)c4ccccc4)c4sccc4n3)cc2)CC1`, the growth is 30.3%.

Take `O=C(Nc1cccc(Cl)c1)Nc1cc(C(F)(F)F)ccc1Cl`: the growth is 1.29% (active). With `COc1cc(/C=C2\C=C(c3ccc(F)cc3)N(Cc3ccccc3)C2=O)cc(OC)c1OC` the figure was 49.9%; with `COc1ccc2c(c1)N(Cc1ccc(Cl)cc1)CCC2N1CCCC1=O` (stereo not given), 42.3%; with `Nc1n[nH]c2cccc(C#Cc3cccc(NC(=O)c4cc(F)cc(C(F)(F)F)c4)c3)c12`, 92.2%. With `Cc1cc(NCCN(C(C)C)C(C)C)nc(/N=C(\N)Nc2ccc(Cl)c(C(F)(F)F)c2)n1` the figure was -98.6% (active); with `CCOC(=O)c1c(Nc2ccccc2)nn2c(-c3ccccc3)ccnc12`, 98%.

For the compound `CCOC(=O)c1c(C)c2c(n1Cc1ccccc1)CSCC2=O`, the growth is -9.03% [100 µM] (active). Next, `COc1ccc2c(c1)N(CCO)C1=C(C(=O)OC1)C2c1cccc(Br)c1` (stereo not given): 12.9%; `O=C(Cc1ccccn1)C(F)(F)C(F)(F)C(F)(F)F`: 115%. Next, `COc1cc2c(cc1-c1c(C)noc1C)ncc1nc(C3CCOCC3)n(C3CCC(OC(F)F)CC3)c12` (stereo not given): 40.9%. With `CSc1ccc(N(C)c2nc(C)nc3c2CCC3)cc1` the figure was 46.8%; with `COc1cc2ncnc(Nc3ccc(F)c(Cl)c3)c2cc1OCC(=O)N1CCN(c2ccccc2)CC1`, -17.5% (active); with `C=C(C)[C@@H]1CC[C@]2(C(=O)N3CCNCC3)CC[C@]3(C)[C@H](CC[C@@H]4[C@@](C)(CCC(=O)N5CCNCC5)[C@H](C(=C)C)CC[C@]43C)[C@@H]12`, 49.5%. With `CSc1nc2c(c(=O)[nH]1)C(c1ccc(Cl)cc1)C1=C(N2)/C(=C/c2ccc(Cl)cc2)CNC1` (stereo not given), the growth is 48.4%. Next, `Cc1ccc(S(N)(=O)=O)cc1Cl`: 111%.

On to `COc1ccc2c(c1)c(-c1nc(-c3c[nH]c4ncccc34)cs1)cn2CCNC(=O)OC(C)(C)C`, for which the growth was 20%.

As to `O=C(Oc1ccccc1)c1cc(O)c(O)c(O)c1`, the growth was 71.7%. Take `O=C(Nc1cccc2c1C(=O)c1cccc(NC(=O)c3ccc(C(=O)Nc4cccc5c4C(=O)c4cccc(NC(=O)c6ccccc6)c4C5=O)cc3)c1C2=O)c1ccccc1`: the growth was 91.3%. Next, `N#CCCN1C(=O)CCC1C(=O)O` (stereo not given): 103%; `Cc1cc(C)nc(NS(=O)(=O)c2ccc(Nc3ccc4c5c(n(CCCN(C)C)c(=O)c4c3)-c3ccccc3C5=O)cc2)n1`: 111%; `CCN(CC)CCOc1ccccc1C`: 118%. Next, `CCOC(=O)c1c(NC(=O)c2ccc(F)cc2F)sc2c1CCC(=O)C2`: 95.2%. With `CN(C)CCCNC(=O)C(c1ccccc1)c1ccccc1` the figure was 111%; with `O=C(Nc1ccc(I)cc1)c1cccc([N+](=O)[O-])c1O`, 2.17% (active). With `CN(C)CCCC1(c2ccc(F)cc2)OCc2cc(-c3csc4ccccc34)ccc21` (stereo not given), the growth was -68.5% (active). Next, `CN[C@@H]1C(OC2[C@H](O[C@H]3[C@H](O)[C@@H](O)[C@H](N=C(N)N)[C@@H](O)[C@@H]3N=C(N)N)OC(C)[C@]2(O)CO)OC(CO)C(O)C1O` (stereo not given in full): 108%; `CCOC(=O)c1cc2c(n1Cc1cc(OC)c(OC)c(OC)c1)-c1nc(N)sc1CCC2`: 35.8%; `CCCCNC(=O)NS(=O)(=O)c1ccc(N2N=C(c3ccc(C)cc3C)CC2c2ccc(OC)cc2)cc1` (stereo not given): 65.1%. With `CC(C)OC(=O)[C@H](C)N[P@@](=O)(OC[C@@]1(C)O[C@@H](n2cc(F)c(N)nc2=O)C[C@@H]1O[P@](=O)(N[C@@H](C)C(=O)OC(C)C)Oc1ccccc1)Oc1ccccc1` the figure was 97.9%; with `Nc1[nH]n2cc(-c3ccc(F)cc3)nc2c1N=Nc1ccc(S(N)(=O)=O)cc1`, 83.4%.

Turning to `NC(N)=N/N=C/c1ccc(-c2ccc(-c3ccc(Cl)cn3)s2)cc1`, the growth was 94.4%. For `COc1cc(/C=C(/C)C[N+](=O)[O-])ccc1O`, the growth was 57.9%. On to `CCN(CC)c1ccc(/C=C2/NC(=O)NC2=O)cc1`, for which the growth is 37.8%. As for `O=C(Nc1ccc(CN2CCOCC2)cc1)c1[nH]ncc1Nc1ncnc2sccc12`, the growth is -25.6% (active). For the compound `CC(CN)[C@@H]1CC[C@]2(CO)CC[C@]3(C)[C@H](CC[C@@H]4[C@@]5(C)CCC(N)C(C)(C)[C@@H]5CC[C@]43C)[C@@H]12` (stereo not given in full), the growth is 6.19% (active). Next, `CCOC(=O)c1cc2c(n1Cc1cc(OC)cc(OC)c1)-c1oncc1CC2`: -14.1% (active); `C/C(C=O)=C\c1ccc2c(c1)OCO2`: 94.8%.

For the origin of these results see PubChem BioAssay (NCI).
